This is part of a sample that, as a whole, favours compounds with a hit. Of some 83,000 tested, about 20% had one in any assay.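 How to read the values: 0–100, growth inhibition (40 = 60% inhibited); 0, no net growth; -100 to 0, cell death (-40 = 40% of starting cells died; -100 = all dead).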 A number with no mark means an inactive call. How the source made its calls: active means growth percent below 10; inactive means the rest.
These compounds were tested on OVCAR-4 ovarian (assay: NCI-60 one-dose screen, 48 h (100 = growth as untreated, 0 = no growth, -100 = all killed)). Conditions: 10 µM.

In order of falling growth:
1. C=CCNC(=O)c1ccc(OC)cc1  134%
2. CCCOC(=O)C(O)c1ccccc1 (stereo not drawn)  119%
3. Cc1cc(C(C)(C)C)cc(C)c1Br  115%
4. Cc1cc2ccccc2c(O)c1C#N  114%
5. CCOc1ccc(Br)cc1/C=N\N=C\c1cc(Br)ccc1OCC  113%
6. Nc1ccc(N)c([N+](=O)[O-])c1  112%
7. O=C1Cc2ccccc2C(=O)O1  112%
8. C/C(=C\c1cc(Cl)ccc1OCC(=O)O)[N+](=O)[O-]  111%
9. S=C1CCCCCN1  111%
10. C=CC[N+](C)(C)C  109%
11. CC(C)C(C#N)(C(C)C)C(C)C  109%
12. NC(=S)N/N=C/c1ccc(N)cc1  108%
13. O=C(O)c1ccnc(Br)c1  107%
14. CCOC(=O)C(CCC(C)C)C(=O)OCC  107%
15. CC(C)CCOC(=O)c1ccccc1  107%
16. COc1cc(OC)c2ccc(=O)oc2c1  107%
17. CN(C)c1ccc(S(=O)(=O)O)cc1  106%
18. COc1ccccc1N=Nc1c(O)ccc2cc(S(=O)(=O)O)ccc12  105%
19. CCCC1(c2ccccc2)NC(=O)NC1=O (stereo not drawn)  104%
20. S=c1[nH]ccn1-c1ccccc1Cl  103%
21. COC(=O)c1ccc(C(C)C)cc1  103%
22. N#Cc1c(N)sc(=S)c2c1CCCC2  102%
23. CCOC(=O)C1OC1c1ccccc1 (stereo not drawn)  101%
24. N/N=C(/Cc1ccccc1)NNC(N)=S  101%
25. CCCCC(O)c1ccccc1 (stereo not drawn)  100%
26. CN(C)/N=C/c1ccccc1O  100%
27. Clc1ccc(-c2n[nH]c3c2Cc2ccccc2-3)cc1Cl  99.9%
28. O=S(=O)(O)c1ccc(O)c2ccccc12  98.3%
29. CC(=O)OC(OC(C)=O)C1CCCO1 (stereo not drawn)  97.9%
30. c1ccc2c(N3CCCCC3)ncnc2c1  96.8%
31. COc1ccc(Oc2c(I)cc(CC(NC(C)=O)C(=O)O)cc2I)cc1 (stereo not drawn)  89.4%
32. Clc1ccc(-c2nnc(-c3cccc4ccccc34)o2)cc1  84.1%
33. O=C(CCl)N1CCN(C/C=C/c2ccccc2)CC1  81.6%
34. C#CCSc1nnnn1-c1ccc(Br)c(C)c1  80.8%
35. O=C(Nc1cc(-c2ccccc2)[nH]n1)c1ccc(Cl)cc1  71%
36. COc1cc(C2c3cc4c(cc3C3OC(=O)C2C3CO)OCO4)cc(OC)c1OC (stereo not drawn)  28.3%
37. COc1cccc(/C=N/NC(=S)NC2CC3CCC2C3)c1O (stereo not drawn)  19.2%
38. CCN=c1cc2sc3cc(NCC)c(C)cc3nc-2cc1C  17.2%

From PubChem BioAssay (NCI)
